Assay results published in PubChem BioAssay.
For some of these results: Potency and affinity values are given separately. Activity calls are given as the source filed them.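 Rule for the calls, unless noted: active = primary screen activator hit with a dose response curve and TRPC4 channel activation at any tested dose; inactive = no activation, no dose response, or not a primary hit.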

Assays:
[1] = test system: TRPC4 beta (transient receptor potential cation channel C4), mouse; assay: activators of mouse TRPC4 channel, confirmation, cell-based, Fluo4 calcium, HEK293 TRPC4beta/mu-opioid, duplicates, 10 µM (AID 2426;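 active = fluorescence ratio normalized to control raised more than 50% in primary screen plus both repeat runs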); conditions: Fluo4 calcium fluorescence, at 10 µM; stronger effect = higher value
[2] = test system: transient receptor potential cation channel C4 beta (TRPC4), mouse; assay: activators of mouse TRPC4 channel, confirmation, cell-based, second round, Fluo4, HEK293 TRPC4beta/mu-opioid, 1 µM (AID 2461;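 active = primary screen active and over 50% activation in each of two duplicate runs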); conditions: Fluo4 calcium fluorescence, at 1 µM; stronger effect = higher value
[3] = test system: TRPC4 (transient receptor potential cation channel C4 beta), mouse; assay: positive allosteric modulators of mouse TRPC4, confirmation, cell-based, second round, Fluo-4, HEK293 TRPC4beta/mu-opioid, 1 µM (AID 2554;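 active = primary screen hit whose fluorescence ratio, in both repeats, exceeds the weak agonist control mean by 3 SD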); conditions: DAMGO EC20, Fluo-4 calcium flux, at 1 µM; stronger effect = higher value
[4] = test system: TRPC4 beta (transient receptor potential cation channel C4), mouse; assay: positive allosteric modulators of mouse TRPC4, confirmation, cell-based, Fluo-4, HEK293 TRPC4beta/mu-opioid (AID 2555;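 active = primary screen hit whose calcium fluorescence ratio, in both repeats, exceeds the weak agonist control mean by 3 SD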); conditions: DAMGO EC20, Fluo-4 calcium flux, at 10 µM; stronger effect = higher value
[5] = target: Short transient receptor potential channel 4 (Mus musculus) (UniProt Q9QUQ5); assay: inhibitors of mouse TRPC4 channel, confirmation, cell-based, Fluo4, HEK293 TRPC4beta/mu-opioid (AID 2636;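 active = calcium signal cut by more than 3 SD below the full-agonist control yet still positive, in both repeats and the earlier primary screen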); conditions: DAMGO, Fluo4 calcium flux, at 10 µM; stronger effect = higher value
Sequence of Short transient receptor potential channel 4 (Mus musculus) (Q9QUQ5 whole entry, looked up): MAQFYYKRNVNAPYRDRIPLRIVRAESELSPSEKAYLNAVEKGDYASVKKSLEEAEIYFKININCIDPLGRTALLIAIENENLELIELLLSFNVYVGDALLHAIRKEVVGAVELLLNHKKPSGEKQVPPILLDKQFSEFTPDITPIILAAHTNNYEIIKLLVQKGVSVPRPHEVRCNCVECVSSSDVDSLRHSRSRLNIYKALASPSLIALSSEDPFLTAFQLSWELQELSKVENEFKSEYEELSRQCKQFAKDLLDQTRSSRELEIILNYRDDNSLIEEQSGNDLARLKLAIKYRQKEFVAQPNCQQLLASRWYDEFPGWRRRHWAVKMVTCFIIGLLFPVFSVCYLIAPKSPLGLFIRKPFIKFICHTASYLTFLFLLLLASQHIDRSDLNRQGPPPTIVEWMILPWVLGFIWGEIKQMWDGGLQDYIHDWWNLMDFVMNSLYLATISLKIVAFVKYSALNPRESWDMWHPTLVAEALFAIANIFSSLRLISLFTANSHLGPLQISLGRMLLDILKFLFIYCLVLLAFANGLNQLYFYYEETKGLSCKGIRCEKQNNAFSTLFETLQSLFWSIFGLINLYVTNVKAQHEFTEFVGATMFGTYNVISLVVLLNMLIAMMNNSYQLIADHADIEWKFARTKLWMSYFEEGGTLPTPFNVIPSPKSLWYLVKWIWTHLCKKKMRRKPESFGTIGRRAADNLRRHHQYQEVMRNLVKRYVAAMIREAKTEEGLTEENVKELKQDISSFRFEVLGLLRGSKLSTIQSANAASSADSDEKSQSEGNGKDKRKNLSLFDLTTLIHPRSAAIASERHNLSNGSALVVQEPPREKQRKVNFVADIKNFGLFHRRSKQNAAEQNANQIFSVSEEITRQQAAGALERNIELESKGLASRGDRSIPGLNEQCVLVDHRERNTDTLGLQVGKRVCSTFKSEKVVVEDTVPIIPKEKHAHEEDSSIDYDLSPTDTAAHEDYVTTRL

[6] = target: Short transient receptor potential channel 4 (Mus musculus) (UniProt Q9QUQ5); assay: inhibitors of mouse TRPC4 channel, confirmation, cell-based, second round, Fluo4, HEK293 TRPC4beta/mu-opioid, 1 µM (AID 2637;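 active = calcium signal ratio cut to more than 3 SD under the fully stimulated control mean yet still positive, in both repeats and the primary screen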;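 for inhibition: percent of integrated ratio relative to wells lacking test compound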); conditions: Fluo4 calcium flux, DAMGO, at 1 µM; stronger effect = higher value
[7] = target: Short transient receptor potential channel 4 (Mus musculus) (UniProt Q9QUQ5); assay: mouse TRPC4 channel activators, dose response, cell-based, HEK293 TRPC4/mu-opioid, Fluo-4 calcium (AID 434937)
[8] = target: Short transient receptor potential channel 4 (Mus musculus) (UniProt Q9QUQ5); assay: TRPC4 positive allosteric modulators, dose response, cell-based, HEK293 TRPC4/mu-opioid, Fluo-4 calcium, EC20 DAMGO (AID 434941;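 active = earlier screen potentiator hit that boosts the TRPC4 ion channel at some dose, with a dose response; inactive = no potentiation, no dose response, or not a prior hit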;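 note: calcium entry triggered by an EC20 dose of DAMGO at the co-expressed mu-opioid receptor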)
[9] = target: Short transient receptor potential channel 6 (Mus musculus) (UniProt Q61143); assay: inhibition of mouse TRPC6 channel, confirmation, selectivity assay for TRPC4 inhibitor project, cell-based, HEK293, membrane potential dye, duplicate (AID 434948;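 active = active in primary screen and both duplicates, each dropping signal beyond three positive-control SD with fluorescence still positive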); conditions: HEK293 TRPC6, membrane potential dye fluorescence, at 10 µM, stimulated with maximal-effect acetylcholine; stronger effect = higher value
Sequence of Short transient receptor potential channel 6 (Mus musculus) (Q61143 whole entry, looked up): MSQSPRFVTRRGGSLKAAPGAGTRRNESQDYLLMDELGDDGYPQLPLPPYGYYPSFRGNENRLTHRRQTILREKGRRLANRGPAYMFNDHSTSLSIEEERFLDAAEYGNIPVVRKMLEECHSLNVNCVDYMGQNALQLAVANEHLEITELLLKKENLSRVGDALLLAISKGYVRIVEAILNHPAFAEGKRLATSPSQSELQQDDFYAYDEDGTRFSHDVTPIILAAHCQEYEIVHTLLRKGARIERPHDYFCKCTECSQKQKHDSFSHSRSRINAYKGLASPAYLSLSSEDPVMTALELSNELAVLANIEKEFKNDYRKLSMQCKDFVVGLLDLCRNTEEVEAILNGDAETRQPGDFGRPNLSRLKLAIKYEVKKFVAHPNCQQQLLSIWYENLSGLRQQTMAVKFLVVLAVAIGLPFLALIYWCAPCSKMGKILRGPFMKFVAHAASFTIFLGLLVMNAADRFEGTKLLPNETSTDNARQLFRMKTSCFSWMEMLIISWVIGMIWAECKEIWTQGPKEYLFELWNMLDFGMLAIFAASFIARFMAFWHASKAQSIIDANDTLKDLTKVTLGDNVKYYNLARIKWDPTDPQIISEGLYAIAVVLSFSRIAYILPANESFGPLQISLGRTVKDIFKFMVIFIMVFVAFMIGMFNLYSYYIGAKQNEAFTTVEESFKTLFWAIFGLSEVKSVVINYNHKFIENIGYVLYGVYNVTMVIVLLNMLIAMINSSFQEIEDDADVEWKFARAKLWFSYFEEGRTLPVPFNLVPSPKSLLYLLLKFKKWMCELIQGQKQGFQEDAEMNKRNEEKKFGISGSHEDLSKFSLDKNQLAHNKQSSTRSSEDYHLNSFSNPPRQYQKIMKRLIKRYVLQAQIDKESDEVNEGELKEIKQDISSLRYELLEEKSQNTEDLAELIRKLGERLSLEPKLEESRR

[10] = target: Short transient receptor potential channel 6 (Mus musculus) (UniProt Q61143); assay: activation of mouse TRPC6 channel, confirmation, selectivity assay for TRPC4 activator project, cell-based, HEK293, membrane potential dye, duplicate (AID 434950;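 active = membrane potential signal rise above negative control mean plus 3 SD in both duplicates, also active in the earlier TRPC4 screen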;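 for activation: 0% = buffer only wells and 100% = acetylcholine maximal-effect wells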); conditions: HEK293 TRPC6, membrane potential fluorescence, at 10 µM; stronger effect = higher value
[11] = target: Short transient receptor potential channel 6 (Mus musculus) (UniProt Q61143); assay: TRPC6 potentiation by TRPC4 potentiator hits, confirmation, selectivity assay for TRPC4 potentiator project, HEK293 cells, membrane potential dye, duplicate (AID 434952;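 active = compound raising the membrane signal above positive-control mean plus 3 SD in both repeats, and a primary screen hit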); conditions: HEK293 TRPC6, membrane potential dye fluorescence, at 10 µM, maximal acetylcholine added after compound; stronger effect = higher value
[12] = target: Short transient receptor potential channel 4 (Mus musculus) (UniProt Q9QUQ5); assay: calcium flux activators in TRPC4/5HT1a cells, counter-screen for TRPC4 activator project, cell-based, second counter screen, HEK293 TRPC4/5HT1a, Fluo-4 (AID 434977;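 active = calcium signal rise above buffer-control mean plus 5 SD in both duplicates, and also a hit in the primary screen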); conditions: Fluo-4 calcium flux, at 10 µM; stronger effect = higher value
[13] = calcium flux inhibitors in TRPC4/5HT1a cells, confirmation, counter-screen for TRPC4 inhibitor project, cell-based, second counter screen, HEK293 TRPC4/5HT1a, Fluo-4 (AID 434978;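 active = primary screen active whose calcium signal fell more than 3 SD beyond the full-serotonin control mean in both duplicate plates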;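 for outcome: serotonin given first at submaximal then at maximal dose after compound preincubation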); conditions: Fluo-4 calcium flux, at 10 µM, serotonin added to trigger calcium flux; stronger effect = higher value
[14] = test system: TRPC4 (mouse), co-expressed with 5HT1a in HEK293; assay: calcium flux potentiators in TRPC4/5HT1a cells, confirmation, counter-screen for TRPC4 potentiator project, cell-based, second counter screen, HEK293 TRPC4/5HT1a, Fluo-4 (AID 434979;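 active = signal rise over 3 SD above mean of control wells given weak agonist, in both repeats and first screen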); conditions: Fluo-4 calcium flux, at 10 µM, serotonin added at its EC20 dose; stronger effect = higher value
[15] = calcium flux activation in mu-opioid HEK293 cells, confirmation, counter-screen for TRPC4 activator project, cell-based, HEK293 mu-opioid receptor line (AID 449723;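 active = hit in primary screen, with calcium signal over 5 SD above buffer well mean in both duplicates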;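 note: counter screen cells carry the mu-opioid receptor alone and lack TRPC4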); conditions: Fluo-4 calcium fluorescence, at 10 µM; stronger effect = higher value
[16] = calcium flux enhancement in mu-opioid HEK293 cells, confirmation, counter-screen for TRPC4 allosteric potentiator project, cell-based, HEK293 mu-opioid receptor line (AID 449724;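 active = calcium signal rise more than 3 SD above the low-dose agonist control mean, in both duplicate plates and the primary screen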); conditions: Fluo-4 calcium flux, at 10 µM, compound added before EC20 DAMGO stimulus; stronger effect = higher value

O=C(c1cccc(C(F)(F)F)c1)C1CCCN(Cc2cccn2-c2ccccn2)C1 (stereo unspecified)
active: inhibition [5] 72% | inhibition [9] 43% | inhibition [13] 29.2%
inactive: outcome [1] | outcome [2] | outcome [3] | outcome [4] | outcome [6] | outcome [7] | outcome [8] | outcome [10] | outcome [11] | outcome [12] | outcome [14] | outcome [15] | outcome [16]

Nc1c2c(nc3ccccc13)N(c1ccccc1)CC2
active: inhibition [5] 77% | inhibition [9] 26% | inhibition [13] 31.2%
inactive: outcome [1] | outcome [2] | outcome [3] | outcome [4] | outcome [6] | outcome [7] | outcome [8] | outcome [10] | outcome [11] | outcome [12] | outcome [14] | outcome [15] | outcome [16]

Cc1cccc(CN2CCCC(C(=O)Nc3ccccc3Oc3cccnc3)C2)c1 (stereo unspecified)
inactive: outcome [1] | outcome [2] | outcome [3] | outcome [4] | outcome [6] | outcome [7] | outcome [8] | outcome [9] | outcome [10] | outcome [11] | outcome [12] | outcome [14] | outcome [15] | outcome [16]
active: inhibition [5] 92% | inhibition [13] 35.8%

Cc1ccc(-n2cccn2)c(CN2CCCC(C(=O)c3ccc4c(c3)OCO4)C2)c1 (stereo unspecified)
active: inhibition [5] 53% | inhibition [9] 28% | inhibition [13] 38%
inactive: outcome [1] | outcome [2] | outcome [3] | outcome [4] | outcome [6] | outcome [7] | outcome [8] | outcome [10] | outcome [11] | outcome [12] | outcome [14] | outcome [15] | outcome [16]

Fc1ccccc1COc1ccc(Br)cc1CNCC1CCCO1 (stereo unspecified)
active: inhibition [5] 91% | inhibition [6] 42% | inhibition [9] 39.5% | inhibition [13] 16.8%
inactive: outcome [1] | outcome [2] | outcome [3] | outcome [4] | outcome [7] | outcome [8] | outcome [10] | outcome [11] | outcome [12] | outcome [14] | outcome [15] | outcome [16]

CC(=O)OCCCN1C(=O)c2cccc3cc(Br)cc(c23)C1=O
active: inhibition [5] 96% | inhibition [6] 55% | inhibition [13] 14.5%
inactive: outcome [1] | outcome [2] | outcome [3] | outcome [4] | outcome [7] | outcome [8] | outcome [9] | outcome [10] | outcome [11] | outcome [12] | outcome [14] | outcome [15] | outcome [16]

CC(C)CN(CC(C)C)c1nc(N)c(C#N)c(CC#N)c1C#N
active: inhibition [5] 85% | inhibition [13] 39.2%
inactive: outcome [1] | outcome [2] | outcome [3] | outcome [4] | outcome [6] | outcome [7] | outcome [8] | outcome [9] | outcome [10] | outcome [11] | outcome [12] | outcome [14] | outcome [15] | outcome [16]

Cc1ccc(C(CNS(=O)(=O)c2ccc([N+](=O)[O-])cc2)N2CCN(C)CC2)cc1 (stereo unspecified)
inactive: outcome [1] | outcome [2] | outcome [3] | outcome [4] | outcome [7] | outcome [8] | outcome [9] | outcome [10] | outcome [11] | outcome [12] | outcome [13] | outcome [14] | outcome [15] | outcome [16]
active: inhibition [5] 54% | inhibition [6] 63%

CCc1nc2ccccc2n1Cc1ccccc1OC
inactive: outcome [1] | outcome [2] | outcome [3] | outcome [4] | outcome [7] | outcome [8] | outcome [9] | outcome [10] | outcome [11] | outcome [12] | outcome [14] | outcome [15] | outcome [16]
active: inhibition [5] 66% | inhibition [6] 48% | inhibition [13] 43.4%

CC(C)CCN1CCN(Cc2ccsc2)CC1CCO (stereo unspecified)
active: inhibition [5] 90% | inhibition [6] 45% | inhibition [13] 33.8%
inactive: outcome [1] | outcome [2] | outcome [3] | outcome [4] | outcome [7] | outcome [8] | outcome [9] | outcome [10] | outcome [11] | outcome [12] | outcome [14] | outcome [15] | outcome [16]

CCCn1c(NC(=O)c2cccc(S(=O)(=O)N3CCCC3)c2)nc2ccccc21
inactive: outcome [1] | outcome [2] | outcome [6] | outcome [7] | outcome [8] | outcome [9] | outcome [10] | outcome [11] | outcome [12] | outcome [13] | outcome [15] | outcome [16]
active: potentiation [3] 11% | potentiation [4] 64% | inhibition [5] 87% | potentiation [14] 24.4%

O=[N+]([O-])c1ccc(CN2CCN(Cc3c[nH]c4ccccc34)CC2)cc1
active: inhibition [5] 83% | inhibition [13] 28.9%
inactive: outcome [1] | outcome [2] | outcome [3] | outcome [4] | outcome [6] | outcome [7] | outcome [8] | outcome [9] | outcome [10] | outcome [11] | outcome [12] | outcome [14] | outcome [15] | outcome [16]

O=C(OC1C2CCC1C1CN(CCc3ccccc3)CC12)c1ccccc1 (stereo unspecified)
inactive: outcome [1] | outcome [2] | outcome [3] | outcome [4] | outcome [5] | outcome [7] | outcome [8] | outcome [9] | outcome [10] | outcome [11] | outcome [12] | outcome [13] | outcome [14] | outcome [15] | outcome [16]
active: inhibition [6] 44%

COc1ccc(C)cc1N(C(=O)c1snc(C(N)=O)c1N)C(C(=O)NC1CCCC1)c1ccc(F)cc1 (stereo unspecified)
inactive: outcome [1] | outcome [2] | outcome [3] | outcome [4] | outcome [7] | outcome [8] | outcome [9] | outcome [10] | outcome [11] | outcome [12] | outcome [14] | outcome [15] | outcome [16]
active: inhibition [5] 91% | inhibition [6] 67% | inhibition [13] 41.2%

COc1cc(OC)c(C2N(C)c3ccccc3N2C)cc1OC
inactive: outcome [1] | outcome [2] | outcome [3] | outcome [4] | outcome [6] | outcome [7] | outcome [8] | outcome [9] | outcome [10] | outcome [11] | outcome [12] | outcome [13] | outcome [14] | outcome [15] | outcome [16]
active: inhibition [5] 77%

O=C(NCCCN1CCOCC1)c1ccc(NC(=O)C2COc3ccccc3O2)cc1 (stereo unspecified)
inactive: outcome [1] | outcome [2] | outcome [3] | outcome [4] | outcome [5] | outcome [6] | outcome [7] | outcome [8] | outcome [9] | outcome [11] | outcome [12] | outcome [13] | outcome [14] | outcome [15] | outcome [16]
active: activation [10] 49.5%
